Results published in PubChem BioAssay AID588342 (National Center for Advancing Translational Sciences (NCATS), 2011).
Among all 360,000 compounds or so, about 25,000 (6.9%) were called active. Not shown: some 9% with an inconclusive outcome. Calls follow the shape of the dose curve; as a rule, active = well fitted inhibition curve with a large enough effect; inconclusive = small, poorly fitted or top-dose-only effect; inactive = flat fitted curve, though single readings scatter. What follows is part of a selection rich in actives, with near analogues and random picks from the rest. Where a call stands in place of a potency, no number is given.

Molecular target: Luciferin 4-monooxygenase (Photinus pyralis) (UniProt P08659)
Sequence (P08659 whole entry, looked up): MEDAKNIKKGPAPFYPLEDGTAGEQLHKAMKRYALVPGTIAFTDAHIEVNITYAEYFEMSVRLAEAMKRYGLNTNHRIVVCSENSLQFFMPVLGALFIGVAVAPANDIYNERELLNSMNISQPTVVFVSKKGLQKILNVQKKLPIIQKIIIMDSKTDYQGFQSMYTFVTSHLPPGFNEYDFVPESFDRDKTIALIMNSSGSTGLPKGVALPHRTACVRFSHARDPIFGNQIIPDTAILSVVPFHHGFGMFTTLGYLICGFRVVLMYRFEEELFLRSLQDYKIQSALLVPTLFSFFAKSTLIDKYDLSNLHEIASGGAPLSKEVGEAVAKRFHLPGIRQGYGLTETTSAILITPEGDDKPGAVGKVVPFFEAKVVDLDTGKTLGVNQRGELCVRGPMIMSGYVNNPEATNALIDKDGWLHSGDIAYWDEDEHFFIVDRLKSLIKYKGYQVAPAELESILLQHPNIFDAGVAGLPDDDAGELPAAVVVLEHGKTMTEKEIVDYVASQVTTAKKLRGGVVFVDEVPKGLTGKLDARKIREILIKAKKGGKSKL
Test: qHTS profiling assay for firefly luciferase inhibitor/activator using purifed enzyme and Km concentrations of substrates (counterscreen for miR-21 project); also: nearly all actives have a fitted effect of over 55% in size
Settings: purified FLuc, luminescence inhibition; series mostly up to 57.5 µM
Procedure, shortened: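 Purified P. pyralis luciferase, 10 nM final, with Km-level 10 uM D-luciferin and 10 uM ATP in 50 mM Tris acetate pH 7.5, 10 mM Mg acetate, 0.01% Tween-20, 0.05% BSA; 6-point qHTS titration about 60 µM downward; luminescence read.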
Potency is read from the fitted curve at half-maximal effect.

SMILES | Potency
O=C(Nc1cccc2cccnc12)c1cccc(N2C(=O)CCC2=O)c1 | 13.5 µM (active)
CCOc1ccc(S(=O)(=O)Nc2nccs2)cc1 | inactive
O=C(Cn1c(-c2cncs2)nc2ccccc21)NC1CCCC1 | inactive
COc1ccc(-n2c(=O)c3sc4ccccc4c3n(CC(=O)Nc3cccc(C)c3)c2=O)cc1 | inactive
Cc1ccc(C(=O)N/C(=C/C=C/c2ccccc2)C(=O)NCc2ccco2)cc1 | inactive
COCCn1c(SCC(=O)c2cc(C)ccc2C)nc2cc(C(=O)NC3CCCC3)ccc2c1=O | inactive
O=C1CC(c2ccc(F)cc2F)c2cc3c(cc2N1)OCO3 (centres undefined) | inactive
O=C(CCc1ccccc1)Nc1ncc([N+](=O)[O-])s1 | 15.1 µM (active)
N#CCN(C(=O)COC(=O)C1CC2CCCC(C1)C2=O)c1ccccc1 (centres undefined) | inactive
Cc1nc(SCC(=O)N2CCN(c3ccccc3)CC2)[nH]c(=O)c1C | inactive
O=C1CC(c2nnc(Cc3ccc(Cl)cc3)o2)CN1c1ccccc1 (centres undefined) | inactive
Cc1cccc(-n2ncc(C(=O)N3CCC(C)CC3)c2C2CCN(C(=O)OC(C)(C)C)CC2)c1 | inactive
O=C(COc1ccc(Br)cc1F)NC1CCN(Cc2ccccc2)CC1 | inactive
NS(=O)(=O)c1ccc(NC(=O)C(=O)Nc2ccc3nc4n(c(=O)c3c2)CCCCC4)cc1 | inactive
Cc1cccc(C(=O)Nc2ccc(-c3nc4ccccc4s3)c(C)c2)c1 | 2.69 µM (active)
Cc1ccc(C(=O)OCC(=O)Nc2ccc(Cl)cn2)cc1S(=O)(=O)N1CCOCC1 | inactive
COc1ccc(C(CC(=O)Nc2ccc(C)cc2)NC(=O)C(F)(F)F)cc1 (centres undefined) | inactive
CCOc1ccc(NC(=O)c2c(NCc3cccc(OC)c3OC)sc3c2CCC3)cc1 | inactive
Cc1ccc(CSc2nc(-c3ccccc3)c(C#N)c(=O)[nH]2)cc1 | inactive
COc1ccccc1N1CCN(CCCNC(=O)c2cnn(-c3ccccc3Cl)c2C2CCN(C(=O)OC(C)(C)C)CC2)CC1 | inactive
COc1ccc(C(=S)Nc2ccccc2)cc1 | 13.5 µM (active)
Cc1ccc2c(=O)cc(C(=O)Nc3sc4c(c3C(=O)NCc3cccnc3)CCCC4)oc2c1 | inactive
Cc1ccc(C2CC(c3cccc(C)c3)n3nc(N)nc3N2)cc1 (centres undefined) | inactive
COc1ccc(C2=CC(c3cccc(OC)c3)n3nnnc3N2)cc1 (centres undefined) | inactive
CSCCNCc1cn(-c2ccc(F)cc2F)nc1-c1ccccc1C | inactive
COCCN(Cc1ccco1)C(=O)Cn1ncc2c([nH]c3ccccc32)c1=O | inactive
Nc1ncc(S(=O)(=O)Nc2ccc(OC(F)(F)F)cc2)cn1 | inactive
Cc1sc2ncn(CC(=O)NCCCC(=O)N(C)Cc3ccccc3)c(=O)c2c1C | inactive
Brc1ccc(C2CC(c3ccccc3)=Nc3ccccc3N2)cc1 (centres undefined) | 26.9 µM (active)
